# Measurements from PubChem BioAssay (NCATS).
# Experiment: qHTS drug screen for cell cycle checkpoint inhibitors in PARPi-resistant BRCA-mutant ovarian cancer cell lines. (AID 1963452)
# Conditions: PEO1/OlaR viability, CellTiter-Glo luminescence, 96 h; measured here: PEO1 parental Z-AUC; stronger effect = lower value
# Outline: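 PEO1, PEO4 and PEO1/OlaR ovarian cancer cells, 600 per well, exposed 96 h at 37C to a dilution series. Viability read by CellTiter-Glo luminescence, normalized to DMSO and empty wells; activity summarized as Z-AUC.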
row,Compound,Z-AUC
1,N#C/C(=C(/N)Sc1ccc(N)cc1)c1ccccc1C(F)(F)F,-0.277
2,Clc1ccc(-c2nc3sccn3c2/C=N/OCc2ccc(Cl)c(Cl)c2)cc1,1.09
3,COc1ccc(S(=O)(=O)N(CCO)c2ccccc2CN(C)C/C=C/c2ccc(Cl)cc2)cc1,-0.166
4,CCCC[C@@H](C=O)NC(=O)[C@H](CC(C)C)NC(=O)OCc1ccccc1,0.731
5,COc1ccc2c(c1)CC[C@@H]1[C@@H]2CC[C@]2(C)[C@@H](NCCCCCCN3C(=O)C=CC3=O)CC[C@@H]12,0.00217

# Same assay, conditions: PEO1/OlaR viability, CellTiter-Glo luminescence, 96 h; measured here: PEO4 Z-AUC; stronger effect = lower value
row,Compound,Z-AUC
1,N#C/C(=C(/N)Sc1ccc(N)cc1)c1ccccc1C(F)(F)F,-0.614
2,Clc1ccc(-c2nc3sccn3c2/C=N/OCc2ccc(Cl)c(Cl)c2)cc1,1.23
3,COc1ccc(S(=O)(=O)N(CCO)c2ccccc2CN(C)C/C=C/c2ccc(Cl)cc2)cc1,0.482
4,CCCC[C@@H](C=O)NC(=O)[C@H](CC(C)C)NC(=O)OCc1ccccc1,0.856
5,COc1ccc2c(c1)CC[C@@H]1[C@@H]2CC[C@]2(C)[C@@H](NCCCCCCN3C(=O)C=CC3=O)CC[C@@H]12,0.205
